PubChem BioAssay (NCI)
“And” between values parts separate entries of the source, which are not always exact repeats. Equal entries are not always repeated. About 79,000 compounds went through this panel and 15% of them were active in at least one assay; those are over-represented in the sample as a whole. Unmarked numbers belong to inactive results. The source made the active and inactive calls. Rule as the data show it: active = growth inhibition above about 70%; inactive = the rest.

Experiment: NCI Yeast Anticancer Drug Screen. Data for the mec2-1 strain (AID 157)
Settings: S. cerevisiae mec2-1 strain, stronger effect = higher value; at 50.0 µM unless noted
Procedure: Growth inhibition of yeast strains with defined genetic alterations is measured as a screen for potential anti-cancer activity. Selected strains with alterations in DNA damage repair or cell cycle control were exposed to compounds and growth inhibition was measured relative to vehicle treated controls. The strain used in this assay is mec2-1

Compared with NC(C=O)C(O)C(O)C(O)CO (stereo not given), C=C(C)C(C)/C(C)=N/NC(N)=O (stereo not given) (tested in a mixture with another compound) is higher in growth inhibition: -18.2% for the first, 3.3% for the second.

Going from O=C1c2ccccc2S(=O)(=O)c2c1cccc2[N+](=O)[O-] to O=C(Cc1ccc([N+](=O)[O-])cc1)Nc1cccc(O)c1, the growth inhibition rises from -15.4% to 29.2%.

Compared with CC1CN=C(N(C(=O)Nc2ccccc2)C2CCCCC2)S1 (stereo not given), ON=C1CCC(c2ccccc2)CC1 (stereo not given) is lower in growth inhibition: -8.9% for the first, -24% for the second.

First: c1ccc(C2Cc3ccccc3C2c2ccccc2)cc1 (stereo not given)
Second: CCCOC(=O)C1C(=O)CC(c2ccccc2)C1c1ccccc1 (stereo not given)
The growth inhibition of the first is higher: 11% for the first, -2.05% for the second.

Going from C=C1C(=O)OC2/C=C(\COC(C)=O)CCC(OC(C)=O)C3=CC(OC3=O)C12 (stereo not given) to C=C1C(=O)O[C@@H]2C[C@@H](C)[C@@H]3C=CC(=O)[C@@]3(C)[C@@H](OC(=O)CCCC(=O)O[C@H]3[C@@H]4C(=C)C(=O)O[C@@H]4C[C@@H](C)[C@@H]4C=CC(=O)[C@]43C)[C@H]12, the growth inhibition rises from 10.4% to 49%.

Going from O=C(Nc1ccccc1)c1cc(S(=O)(=O)Nc2n[nH]c(=O)[nH]2)c(SSc2cc(Cl)c(C(=O)Nc3ccccc3)cc2S(=O)(=O)Nc2n[nH]c(=O)[nH]2)cc1Cl to CCSc1[nH]c(Nc2nc(-c3ccccc3)n(-c3ccccc3)n2)c(C(N)=O)c1C(N)=O, the growth inhibition falls from 22.7% to 1.35%.

First: C/C(=C\c1ccc(N(C)C)cc1)c1ccncc1
Second: CN(C)c1ccccc1C(=O)N/N=C\c1ccc(-c2ccccc2)cc1
The growth inhibition of the first is higher: 38.9% for the first, 4.95% for the second.

Going from OC(c1ccc(OCc2ccccc2)cc1)c1ccccn1 (stereo not given) to c1ccc(-c2cnoc2-c2ccccc2)cc1, the growth inhibition rises from -0.65% to 17.6%.

First: O=c1c2ccccc2c(=O)n2n1-c1cccc(c1)CSSCc1cccc-2c1
Second: CC(=O)Oc1ccc(N2CC=C(c3ccccc3)CC2)cc1
The growth inhibition of the first is higher: 2.7% for the first, -13.5% for the second.

First: CC1=NN(C(=O)Nc2ccc(Cl)cc2)C(=O)C2CCC(=O)N12 (stereo not given)
Second: CSc1ccc(Cl)cc1
The growth inhibition of the first is higher: 0.6% for the first, -4.55% for the second.

Going from Cc1nc2ccncc2[nH]1 to Nc1nc2cc(F)ccc2o1, the growth inhibition falls from -1.3% to -26.1%.

Going from COC1=NS(=O)(=O)C2CCCCCCC2O1 (stereo not given) to ClC1CCC[N-]C1.ClC1CCC[N-]C1.[Cl][Pt+2][Cl] (stereo not given), the growth inhibition rises from -2.85% to 4.95%.

Compared with CC(=O)Nc1cc([N+](=O)[O-])cc([N+](=O)[O-])c1O, Cc1cc(Cl)ccc1N=C1NC(=O)C(CC(=O)Nc2ccc([N+](=O)[O-])cc2[N+](=O)[O-])S1 (stereo not given) is higher in growth inhibition: -6.95% for the first, -4% for the second.

Compared with COc1ccc(-n2c(N)c(C#N)[nH]c2=O)cc1, COc1ccc(N2C(N)=C(C#N)C(C#N)(C#N)C2c2cccc([N+](=O)[O-])c2)cc1 (stereo not given) is higher in growth inhibition: -36.1% for the first, -5.05% for the second.

Compared with OC1(C#CC#CC2(O)CCCCC2)CCCCC1, CC12CC(O)C3C(CCC4CC(O)CCC43C)C1CCC2C(=O)CO (stereo not given) is lower in growth inhibition: 15.7% for the first, 14.2% for the second.

Going from O=C1NC(=O)C(Cc2ccccc2)(c2cccnc2)N1 (stereo not given) to CCOC(=O)Cc1ccc2ccccc2c1, the growth inhibition falls from -17.7% to -24.1%.

Going from CCOC(=O)/C(Cc1ccc2ccccc2n1)=N/O to CCN(CC)c1ccc(/C=N/Nc2cc(C)nc3ccc(C4CCCCC4)cc23)cc1, the growth inhibition rises from -26.2% to 4.3%.

First: C[N+]1(C2C=CCC(c3ccccc3)C2[N+](=O)[O-])CCCC1 (stereo not given)
Second: Cc1cc(OC(=O)c2c(-c3c(Cl)cccc3Cl)noc2C)n(-c2ccc(NC(=O)c3c(-c4c(Cl)cccc4Cl)noc3C)cc2)n1
The growth inhibition of the first is lower: 9.95% for the first, 24.8% for the second.

Compared with CCCCS(=O)/C=C\S(=O)CCCC (stereo not given), NCCCc1nonc1C(=O)O is lower in growth inhibition: 6.3% for the first, -39.4% for the second.

With Cc1ccc(=O)[nH]n1 the growth inhibition was -21.7% and -16.3%.
With C/C(N=NC(=S)N1CC2CCC(CC2)C1)=C1\C=CC=CN1O the growth inhibition was 85.7% (active).
